Composite z-score and z-score data for 17 compounds are collected here from PubChem BioAssay.

The subject of assay [1] is Human papillomavirus type 1a protein E7 (residues 44-93). Nature of the assay: HPV1a E7 fragment binders on microarrays, primary screen, biochemical, small-molecule microarray, residues 44-93, 635 nm fluorescence (AID 1108).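 Note: E7 fragment applied at 1 µg/mL in TBST for 1 h at 4 C; score combines spot fluorescence with its signal to noise ratio.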 The conditions noted are these: small-molecule microarray binding, fluorescence 635 nm; higher = more signal.
The nature of assay [2]: modulators of HCV replicon luciferase signal, primary screen, HCV replication inhibitor project, Huh7 cells, luciferase reporter (AID 1109).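 Note: huh7 hepatoma cells harbouring a luciferase neomycin HCV replicon reporter; luciferase luminescence as measure of HCV replicon replication; test concentration not given here.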 The conditions noted are these: 48 h, higher = more signal.
Assay [3] has as its target Left-right determination factor 2 (Homo sapiens) (UniProt O00292). Nature of the assay: LEFTY2 binders on small-molecule microarrays, primary screen, biochemical, small-molecule microarray, 635 nm fluorescence scan (AID 1110). The settings on record: LEFTY2 binding, higher = more signal.
Assay [4] concerns the target Calmodulin-1 (Homo sapiens) (UniProt P0DP23). As to the kind of experiment: CALM1 binders on microarrays, EGTA buffer, profiling panel, biochemical, small-molecule microarray, Cy5-labelled CALM1 (AID 1111).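 Note: labelled calmodulin applied in Tris saline Tween buffer holding calcium plus EGTA and DTT.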 The settings on record: Cy5-CALM1 binding fluorescence, higher = more signal.
Assay [5] shares this target. As to the kind of experiment: calcium-bound CALM1 binders on microarrays, profiling panel, artefact control for SMM control-protein annotation, biochemical, small-molecule microarray, Cy5-labelled CALM1, plus calcium (AID 1112).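 Note: score merges spot fluorescence with signal to noise from triplicate slides.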 The settings on record: Cy5-CALM1 binding fluorescence, higher = more signal.
The nature of assay [6]: small-molecule microarray binders of probe aWnt5a, primary screen, biochemical, biotinylated probe, 635/667 nm fluorescence (AID 1113).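 Note: score merges 667 nm fluorescence intensity with signal-to-noise per printed feature.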 The conditions noted are these: higher = more signal.
Assay [7] is described as follows: small-molecule microarray binders of probe aShh, primary screen, biochemical, biotinylated probe, 635/667 nm fluorescence (AID 1114).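 Note: probe is biotin-labelled aShh protein from a stem cell growth factor screen; measures binding of labelled protein to compounds printed on the slide; score merges feature fluorescence at 667 nm with signal-to-noise.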 The settings on record: higher = more signal.
The nature of assay [8]: small-molecule microarray binders of probe aNog, primary screen, biochemical, biotinylated probe, 635/667 nm fluorescence (AID 1115).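 Note: probe is biotinylated aNog protein used at 0.15 µg/mL for 1 h at 4 C; z-score combines 667 nm fluorescence of each spot with its signal to noise.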 The settings on record: higher = more signal.
Assay [9] addresses Torsin-1A-interacting protein 1 (Homo sapiens) (UniProt Q5JTV8). Nature of the assay: LAP1 binders from COS7 cell lysate, primary screen, small-molecule microarray, 635/667 nm fluorescence (AID 1116). The settings on record: COS7-hLAP1 lysate binding, 635 nm fluorescence, higher = more signal.
Assay [10] has as its target Alpha-bungarotoxin (Bungarus multicinctus) (UniProt P60615). Nature of the assay: alpha-bungarotoxin binders on microarray, profiling panel, artefact control for SMM control protein annotation, biochemical, small-molecule microarray, Alexa647 label, 635/667 nm fluorescence (AID 1117). The conditions noted are these: alpha-BTX-A647 binding fluorescence, higher = more signal.

Alpha-bungarotoxin (Bungarus multicinctus), sequence (P60615 whole entry, looked up): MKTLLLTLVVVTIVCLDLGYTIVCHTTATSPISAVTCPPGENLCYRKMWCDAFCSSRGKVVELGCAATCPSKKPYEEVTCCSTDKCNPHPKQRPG
Torsin-1A-interacting protein 1 (Homo sapiens), sequence (Q5JTV8 whole entry, looked up): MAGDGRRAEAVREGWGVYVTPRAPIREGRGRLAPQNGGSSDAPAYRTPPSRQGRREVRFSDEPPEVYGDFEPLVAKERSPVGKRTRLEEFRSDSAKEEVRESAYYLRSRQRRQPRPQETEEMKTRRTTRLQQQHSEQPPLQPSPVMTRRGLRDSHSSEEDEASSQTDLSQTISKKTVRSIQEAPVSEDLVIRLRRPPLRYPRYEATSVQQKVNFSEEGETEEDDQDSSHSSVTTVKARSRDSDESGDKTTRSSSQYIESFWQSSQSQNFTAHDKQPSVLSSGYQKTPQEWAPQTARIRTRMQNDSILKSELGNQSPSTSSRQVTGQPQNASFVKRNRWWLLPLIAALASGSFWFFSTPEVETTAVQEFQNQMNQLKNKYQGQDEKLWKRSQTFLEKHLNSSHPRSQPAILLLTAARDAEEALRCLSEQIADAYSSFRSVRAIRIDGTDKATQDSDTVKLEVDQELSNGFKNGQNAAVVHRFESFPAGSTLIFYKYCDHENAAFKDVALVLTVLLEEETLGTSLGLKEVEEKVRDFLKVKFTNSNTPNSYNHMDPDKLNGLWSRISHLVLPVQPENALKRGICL
Left-right determination factor 2 (Homo sapiens), sequence (O00292 whole entry, looked up): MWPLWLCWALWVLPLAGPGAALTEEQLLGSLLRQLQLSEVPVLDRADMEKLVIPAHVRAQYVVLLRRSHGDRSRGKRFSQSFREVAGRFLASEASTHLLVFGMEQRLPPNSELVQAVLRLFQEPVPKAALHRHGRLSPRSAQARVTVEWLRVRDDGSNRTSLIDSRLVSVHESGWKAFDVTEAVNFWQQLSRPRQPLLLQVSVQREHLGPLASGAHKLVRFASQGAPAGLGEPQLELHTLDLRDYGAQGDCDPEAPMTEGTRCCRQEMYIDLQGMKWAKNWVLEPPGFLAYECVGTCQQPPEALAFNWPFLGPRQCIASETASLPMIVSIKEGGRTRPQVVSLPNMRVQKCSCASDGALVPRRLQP

For the compound `C[N+](C)(C)CCCC[C@@H]1NC(=O)[C@H]2C[C@@H](C(=O)O)[C@@H](c3cccc(OCCO)c3)N2C1=O`, the composite z-score turned out to be 1.47 in [1]; 0.968 in assay [3]; 2.16 in assay [4]; 0.618 in [5]; 1.18 in [6]; 2.34 in [7]. Besides, the composite z-score worked out at 2.84 in assay [8], 3.37 in assay [9] and 3.77 in assay [10]. In assay [2], this compound had a z-score of -0.774.

For the compound `C=C[C@H](C)[C@H](OC(=O)Nc1ccc(OC)cc1)c1ccc(O)c2ccccc12`, the composite z-score in assay [1] was -0.942; in assay [3], -0.654; in assay [4], -1.38; in [5] it was -0.881; in assay [6] it was -0.129; in [7] it was -0.0709. Also, the composite z-score in assay [8] was -0.0691; in [9], 0.041; in assay [10] it was -0.596. This compound gave a z-score in [2] of -3.3.

As for `COc1ccc(C#Cc2ccc3c(c2)[C@]2(C(=O)N3)[C@H](C(=O)N3CCc4cc(OC)c(OC)cc4C3)[C@H]3C(=O)O[C@H](c4ccccc4)[C@H](c4ccccc4)N3[C@@H]2c2ccc(OCCO)cc2)cc1`, the composite z-score in assay [1] is 1.39; in assay [3] it was 0.483; in assay [4], 0.861; in assay [5], -0.0312; in assay [6], 0.027; in [7], 0.0469. Moreover, the composite z-score in assay [8] is -0.551; in assay [9], 0.692; in assay [10], 0.992. This compound also yielded a z-score in [2] of -0.864.

Regarding `CCOC1=C2C(c3ccc(C)cc3)N(S(=O)(=O)c3ccc(C)cc3)CC2n2c(=O)n(-c3ccccc3)c(=O)n2C1` (stereo not given), the composite z-score in [1] is 1.32; in [3], 0.584; in assay [4] it was 0.683; in assay [5], -0.332; in assay [6], 0.0244; in [7], -0.0866. Also, the figures for the composite z-score in [8], in assay [9] and in assay [10] were 0.664, 0.582 and 1.42, respectively. In addition, the z-score in [2] is -1.1.

As to `CO[C@H]1O[C@H](CO)[C@@H](OC(=O)Nc2ccc(C(F)(F)F)cc2)[C@H](OC(=O)Nc2ccccc2)[C@@H]1OC(=O)Nc1ccccc1`, the composite z-score in [1] was 1.34; in [3], 0.003; in assay [4], 1.08; in [5], -0.778; in assay [6], 0.0887; in assay [7], -0.102. The composite z-score in assay [8] is -0.305; in [9], 1.01; in assay [10], 0.462. In [2], this compound showed a z-score of 0.0041.

Take `COCCn1c(C(=O)N2CCCC2)cc2c1C[C@H]1CN(C(=O)c3ccccc3)[C@@](Cc3ccc(OC)cc3)(C(=O)OC)[C@@H]21`: the composite z-score in [1] is 0.279; in [3] it was -0.464; in assay [4], 2.67; in assay [5], 1.33; in [6], 0.0365; in assay [7], 0.21. For the same compound, the composite z-score in assay [8] is -0.401; in assay [9] it was 3.21; in assay [10], 0.626. In assay [2], this compound came in with a z-score of -1.62.

For `COc1ccc([Si](C)(C)[C@@H]2[C@@H](CCO)O[C@]3(C(=O)N(Cc4ccc(N5C(=O)c6cccc7cccc5c67)cc4)c4ccccc43)[C@H]2C)cc1`, the composite z-score in assay [1] is -1.27; in assay [3] it was -0.983; in assay [4], 0.424; in assay [5] it was 1.09; in [6], -0.154; in [7], -0.16. In addition, the composite z-score is 0.094 in [8], -0.164 in assay [9] and -0.0784 in assay [10]. Moreover, in assay [2], the z-score was -4.81.

Turning to `CCOC(=O)C1=C[C@@H](C(C)(C)C)N(S(=O)(=O)c2ccc(C)cc2)[C@H]1c1ccc(Cl)c(Cl)c1`, the composite z-score in assay [1] is 1.34; in assay [3], 0.595; in [4] it was 1.46; in assay [5], 0.122; in assay [6] it was -0.154; in assay [7] it was 0.213. Besides, the composite z-score in assay [8] worked out at 0.863; in [9], 0.735; in assay [10], 1.35. In [2], this compound had a z-score of -0.501.

`Cc1ccc(N2C(=O)c3ccccc3[C@](C)(C(=O)NCCN3CCOCC3)[C@@H]2c2ccc(CO)cc2)nc1`: the composite z-score in [1] is -0.742; in assay [3], -1.28; in assay [4] it was -0.597; in [5], -0.583; in [6], -0.228; in assay [7], 0.0442. In addition, the composite z-score is -0.244 in [8], -0.869 in [9] and -1.44 in assay [10]. Also, the z-score in [2] was 0.548.

In the case of `[N-]=[N+]=NCc1ccccc1C[C@]1(C(=O)N2CCOCC2)N=C(c2ccc(OCCCO)cc2)O[C@H]1c1ccccc1`, the composite z-score in [1] is 1.25; in [3], -0.712; in [4], 1.4; in [5] it was 0.886; in assay [6], -0.0203; in assay [7] it was 0.207. The results for the composite z-score in assay [8], in [9] and in assay [10] were -0.376, 0.68 and 1.02, respectively. This compound came in with a z-score in assay [2] of -3.07.

In the case of `COCCOC(=O)N1C(=O)[C@@]2(c3cc(C#CC4=CCCCC4)ccc31)[C@H](c1ccc(OCCO)cc1)N1[C@H](c3ccccc3)[C@H](c3ccccc3)OC(=O)[C@H]1[C@@H]2C(=O)Nc1nc2ccccc2s1`, the composite z-score in assay [1] was 1.23; in assay [3] it was 0.172; in [4], 1.57; in [5] it was -0.386; in assay [6], -0.001; in assay [7], 0.275. Besides, the results for the composite z-score in assay [8], in [9] and in assay [10] were -0.45, 0.993 and 0.656, respectively. The compound also gave a z-score in assay [2] of -1.87.

`C=CCOC(=O)[C@@H]1[C@H]2C(=O)O[C@H](c3ccccc3)[C@H](c3ccccc3)N2[C@H](c2ccc(OCCOC(=O)[C@H]3C[C@H]4C(=O)N[C@@H](Cc5ccccc5)C(=O)N4[C@H]3c3ccc(O)cc3)cc2)[C@@]12C(=O)Nc1ccc(I)cc12`: the composite z-score was 1.06 in assay [1]; 0.866 in assay [3]; -0.0584 in assay [4]; -1.26 in assay [5]; -0.135 in [6]; 0.302 in assay [7]. For the same compound, the composite z-score in assay [8] was 0.116; in assay [9], 1.03; in assay [10] it was 1.66. The compound further came in with a z-score in assay [2] of -2.78.

Regarding `COCCOC(=O)N1C(=O)[C@@]2(c3cc(C#CCC(C(=O)OC)C(=O)OC)ccc31)[C@H](c1ccc(OCCO)cc1)N1[C@H](c3ccccc3)[C@H](c3ccccc3)OC(=O)[C@H]1[C@@H]2C(=O)NC[C@H](O)c1ccccc1`, the composite z-score in assay [1] is 0.958; in assay [3], 0.59; in assay [4], 1.09; in [5] it was -0.518; in [6], -0.17; in [7], -0.291. For the same compound, the composite z-score in assay [8] is -0.202; in assay [9] it was 0.402; in [10], 1.18. Also, the z-score in [2] is -1.71.

`C=CCN1C(=O)[C@@]2(O[C@@H](CCO)[C@H]([Si](C)(C)c3ccc(OC)cc3)[C@H]2C)c2cc(NC(C)=O)ccc21`: the composite z-score was 0.128 in [1]; 1.45 in assay [3]; 0.793 in assay [4]; 0.509 in assay [5]; 0.0136 in assay [6]; -0.0769 in assay [7]. The figures for the composite z-score in [8], in [9] and in assay [10] were -0.234, 1.14 and 0.71, respectively. For the same compound, in assay [2], the z-score was -3.7.

As to `[N-]=[N+]=Nc1ccccc1C[C@]1(C(=O)N2CCCCC2)N=C(c2ccc(OCCCO)cc2)O[C@H]1c1ccccc1N=[N+]=[N-]`, the composite z-score in assay [1] is 0.903; in [3], -0.0089; in assay [4] it was 1.46; in [5], 0.605; in assay [6] it was 0.2; in [7], 0.294. For the same compound, the composite z-score was 1.87 in assay [8], 1.21 in assay [9] and 0.703 in [10]. In assay [2], this compound came in with a z-score of -2.5.

With `CCCCN1CC=CC23O[C@@H]4/C=C\CCCOC(=O)C4[C@H]2C(=O)N(C(C)CO)[C@@H]3C1=O` (stereo not given in full), the composite z-score is -0.779 in [1]; -0.697 in assay [3]; -0.573 in assay [4]; -0.101 in [5]; -0.172 in assay [6]; -0.17 in [7]. The composite z-score in assay [8] was -0.186; in assay [9], -0.585; in assay [10] it was -0.0491. The same compound returned a z-score in assay [2] of -0.112.

Take `COCCOC(=O)N1C(=O)[C@@]2(c3cc(C#CCCO)ccc31)[C@H](c1ccc(O)cc1)N1[C@H](c3ccccc3)[C@H](c3ccccc3)OC(=O)[C@H]1[C@@H]2C(=O)N1CCCCCCC1`: the composite z-score is 0.727 in assay [1]; 0.811 in assay [3]; 1.51 in [4]; 0.425 in assay [5]; 0.17 in assay [6]; 0.374 in assay [7]. Further, the results for the composite z-score in [8], in assay [9] and in assay [10] were -0.295, 2.53 and 1.92, respectively. In assay [2], this compound yielded a z-score of -0.407.
